PubChem BioAssay
Calls of active or inactive are those of the source.

system: XIP peptide (Xip251-270) binding; test: small-molecule binders of XIP peptide, primary screen, biochemical, small-molecule microarray, fluorescence 635/667 nm, 0.1 µg/mL protein (AID 1182); conditions: fluorescent protein binding, 635 nm, higher = more signal, called active from +8 up or from −8 down

Composite z-score, inactive:
CCCC[C@@H]1C[C@H]1[C@@H](NC(=O)c1ccco1)c1ccc(-c2ccccc2)cc1 -0.781
O=C1O[C@@H](c2ccccc2)[C@@H](c2ccccc2)N2[C@@H](c3ccccc3OCCO)[C@]3(C(=O)Nc4ccc(C#CC5=CCCCC5)cc43)[C@@H](C(=O)N3CCCCCCC3)[C@H]12 5.92
O=C1NC(=O)C2C1C=CC(C(O)c1cccs1)N2Nc1ccc(Cl)cc1Cl (stereo unspecified) 0.228
COC(=O)[C@]1(CCC(=O)OC(C)(C)C)N=C(c2ccc(OCCCO)cc2)O[C@@H]1c1ccccc1CN=[N+]=[N-] 1.52
COc1ccc(C(=O)Nc2ccc(CN3C(=O)[C@]4(O[C@H](CCO)[C@@H]([Si](C)(C)c5ccc(OC)cc5)[C@@H]4C)c4ccccc43)cc2)cc1 2.8
CC1(C)C2C=C(C(O)C3C=CC4C(=O)NC(=O)C4N3Nc3ccc(Cl)cc3Cl)C[C@@H]1C2 (stereo partly specified) 1.15
C=C(COC)C(=O)CC[C@@H](OC(C)=O)c1ccc(CO)o1 0.861
COC(=O)c1c(CC[C@@H](CO)NC(=O)NCCn2cc(C3(O)CCCC3)nn2)oc(C(C)=O)c1C(=O)OC 0.333
C=C(C(=O)CC[C@@H](OC(=O)c1cccnc1)c1ccccc1OCCO)C(C)C 0.79
CCOC(=O)C[C@H]1[C@H](OC(=O)c2ccc(C(=O)c3ccccc3)cc2)[C@@H](NC(=O)c2ccccc2)c2cc(OCCCO)ccc2N1C(=O)c1ccc2ccccc2n1 0.0933
COc1cc(NN2C(C(O)c3ccco3)C=CC3C(=O)N(c4ccccc4)C(=O)C32)cc(OC)c1OC (stereo unspecified) 0.318
COCCCNC(=O)[C@@]1(C)c2ccccc2C(=O)N(C(C)C)[C@H]1c1ccc(CO)cc1 -0.102
COc1cc2c(cc1OC)CN(C(=O)[C@@H]1[C@H]3C(=O)O[C@H](c4ccccc4)[C@H](c4ccccc4)N3[C@H](c3ccc(O)cc3)[C@@]13C(=O)Nc1ccccc13)CC2 0.0997
O=C(NC1CC1)[C@@H]1c2ccccc2C(=O)N(Cc2ccccc2Cl)[C@H]1c1ccc(CO)cc1 0.628
O=C1c2ccccc2[C@](Cc2ccccc2I)(C(=O)NCC(F)(F)F)[C@H](c2ccc(CO)cc2)N1Cc1ccccc1Cl 0.149
Cc1ccc(S[C@]2(C(=O)O)CC(=O)N(C(C)C)[C@@H]2c2ccc(CO)cc2I)cc1 0.534
COc1ccc(C#Cc2ccc3c(c2)[C@]2(C(=O)N3)[C@H](C(=O)NC[C@H](O)c3ccccc3)[C@H]3C(=O)O[C@H](c4ccccc4)[C@H](c4ccccc4)N3[C@@H]2c2ccc(O)cc2)cc1 0.627
COC(=O)[C@@]1(Cc2ccc(F)cc2)[C@H]2c3cc(C(=O)N4CCCC4)n(Cc4ccc(S(C)(=O)=O)cc4)c3C[C@H]2CN1C(=O)c1ccccc1 0.845
O=C1C2C=CC(C(O)c3cccc4ccccc34)N(Nc3ccccc3F)C2C(=O)N1c1ccccc1 (stereo unspecified) 1.09
CCCC[C@@H]1C[C@H]1[C@@H](NC(=O)c1ccco1)c1ccccc1C(F)(F)F 0.259
CC(C)NC(=O)[C@@]1(c2ccc([N+](=O)[O-])cc2)CC(=O)N(C2CCCCC2)[C@@H]1c1ccc(CO)cc1I 0.46
C=CCOC(=O)[C@H]1[C@@H]2C(=O)O[C@@H](c3ccccc3)[C@@H](c3ccccc3)N2[C@@H](c2ccc(OCCOC(=O)[C@H]3C[C@H]4C(=O)N[C@@H](CCCCNC(C)=O)C(=O)N4[C@H]3c3ccc(O)cc3)cc2)[C@]12C(=O)Nc1ccc(I)cc12 0.159
Cc1ccc(S[C@]2(C(=O)NC3CC3)CC(=O)N(Cc3ccccc3)[C@@H]2c2ccc(CO)cc2I)cc1 0.135
CC1CC/C=C\[C@H]2OC34C=CCN(C(C)(C)C)C(=O)[C@H]3N(CCO)C(=O)[C@@H]4C2C(=O)O1 (stereo partly specified) -0.892
C=CCC(OC(C)=O)[C@@H]1[C@@H](N(Cc2ccc(-c3ccccc3)cc2)C(=O)Cc2ccc(OC)cc2)c2cc(OCCCO)ccc2N1C(=O)Cc1ccc2ccccc2c1 (stereo partly specified) 1.46
COC(=O)C(CC#Cc1ccc2c(c1)[C@]1(C(=O)N2)[C@H](C(=O)Nc2nc3ccccc3s2)[C@H]2C(=O)O[C@H](c3ccccc3)[C@H](c3ccccc3)N2[C@@H]1c1ccc(O)cc1)C(=O)OC 0.297
